In PubChem BioAssay:
Values joined by “and” are separate entries in the source; they are usually repeats but may differ in a detail not shown here. Identical values can stand only once. Where a structure was tested more than once in an assay, its records may differ in their call. Active and inactive are the calls of the source.

Legend:
[1] = optical density shifts of acrAB sulA E. coli – strain DRC41, OD650, 48 h, E. coli filamentation inducer project, primary screen (AID 1152); conditions: higher = more signal, called active from +8 up or from −8 down;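 further: E. coli MC1000 strain DRC41 lacking acrAB efflux pump and sulA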
[2] = probe aLefty1 binding on compound microarray – biochemical, small-molecule microarray, 635/667 nm fluorescence, primary screen (AID 1153); conditions: higher = more signal;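 further: score merges spot fluorescence with signal-to-noise ratio from the scanned slide images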
[3] = plasmodial surface anion channel blockers, osmotic lysis – cell-based, P. falciparum Indochina, OD700, 1 h, primary screen (AID 1154); conditions: P. falciparum Indochina infected RBC osmotic lysis, higher = more signal, called active from +8 up or from −8 down
[4] = plasmodial surface anion channel blockers, osmotic lysis – cell-based, P. falciparum Indochina, OD700, 2 h, primary screen (AID 1155);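 further: lysis reports solute entry through the parasite surface anion channel PSAC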; conditions: P. falciparum Indochina infected erythrocytes, higher = more signal, called active from +8 up or from −8 down
[5] = changes in parasitized red cell lysis, either direction – P. falciparum Indochina, OD700, 3 h, PSAC antagonist project, primary screen (AID 1156); conditions: P. falciparum-infected erythrocytes, osmotic lysis, higher = more signal, called active from +8 up or from −8 down
[6] = plasmodial surface anion channel blockers, osmotic lysis – cell-based, P. falciparum Indochina, OD700, 18 h, primary screen (AID 1157); conditions: P. falciparum Indochina infected erythrocytes, osmotic lysis OD700, 18 h; higher = more signal, called active from +8 up or from −8 down
[7] = S6 kinase pathway phospho-S6 level changes – cell-based, A549, cytoblot, luminescence, serum-stimulated, primary screen (AID 1158); conditions: 5 h, higher = more signal;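 further: serum-stimulated A549 lung adenocarcinoma cells; signal is phosphorylated S6 detected by cytoblot immunostaining with HRP secondary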
[8] = biological target: NADPH oxidase 2 (Homo sapiens) (UniProt P04839); assay: compounds shifting NOX2 Amplex Red fluorescence – cell-based, HEK293-NOX2, PMA-stimulated, NOX inhibitor project, primary screen (AID 1159); conditions: 45 min, higher = more signal, called active from +8 up or from −8 down; further: test concentration not given here
Sequence of NADPH oxidase 2 (Homo sapiens) (P04839 whole entry, looked up): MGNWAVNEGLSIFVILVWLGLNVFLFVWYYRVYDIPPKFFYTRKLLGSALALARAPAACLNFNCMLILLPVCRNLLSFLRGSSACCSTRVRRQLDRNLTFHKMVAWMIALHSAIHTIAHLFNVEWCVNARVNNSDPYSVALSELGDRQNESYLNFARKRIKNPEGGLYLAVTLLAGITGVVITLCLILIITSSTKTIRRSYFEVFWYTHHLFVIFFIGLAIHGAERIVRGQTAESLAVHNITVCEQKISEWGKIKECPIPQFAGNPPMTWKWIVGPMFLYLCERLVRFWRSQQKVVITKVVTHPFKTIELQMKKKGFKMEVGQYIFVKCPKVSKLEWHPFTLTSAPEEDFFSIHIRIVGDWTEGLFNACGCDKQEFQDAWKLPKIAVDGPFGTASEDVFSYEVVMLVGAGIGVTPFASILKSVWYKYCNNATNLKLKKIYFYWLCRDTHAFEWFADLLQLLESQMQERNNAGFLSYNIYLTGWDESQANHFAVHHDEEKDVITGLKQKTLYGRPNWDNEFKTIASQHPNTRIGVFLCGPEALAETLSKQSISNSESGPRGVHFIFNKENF

[9] = biological target: NADPH oxidase 4 (Homo sapiens) (UniProt Q9NPH5); assay: compounds shifting NOX4 Amplex Red fluorescence – cell-based, HEK293-NOX4, tetracycline-induced, NOX inhibitor project, primary screen (AID 1160); conditions: HEK293-NOX4, Amplex Red H2O2 fluorescence, 45 min; higher = more signal, called active from +8 up or from −8 down
Sequence of NADPH oxidase 4 (Homo sapiens) (Q9NPH5 whole entry, looked up): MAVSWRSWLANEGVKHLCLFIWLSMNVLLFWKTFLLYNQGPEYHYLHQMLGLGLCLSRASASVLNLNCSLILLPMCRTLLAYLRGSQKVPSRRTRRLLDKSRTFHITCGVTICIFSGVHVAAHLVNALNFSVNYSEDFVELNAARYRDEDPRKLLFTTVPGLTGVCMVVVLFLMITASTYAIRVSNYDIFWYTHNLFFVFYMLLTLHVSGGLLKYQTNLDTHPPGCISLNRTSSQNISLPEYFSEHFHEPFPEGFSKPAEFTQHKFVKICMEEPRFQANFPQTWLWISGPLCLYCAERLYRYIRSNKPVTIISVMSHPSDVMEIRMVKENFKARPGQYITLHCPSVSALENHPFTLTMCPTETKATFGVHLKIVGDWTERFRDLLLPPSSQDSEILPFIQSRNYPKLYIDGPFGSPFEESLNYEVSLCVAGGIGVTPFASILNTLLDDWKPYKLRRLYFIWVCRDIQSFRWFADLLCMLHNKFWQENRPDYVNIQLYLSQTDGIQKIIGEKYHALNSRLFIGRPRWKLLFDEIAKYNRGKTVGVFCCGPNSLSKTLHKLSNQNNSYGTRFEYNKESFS

[10] = biological target: NADPH oxidase 5 (Homo sapiens) (UniProt Q96PH1); assay: compounds shifting NOX5 Amplex Red fluorescence – cell-based, HEK293-NOX5, NOX inhibitor project, primary screen (AID 1161); conditions: HEK293-NOX5, ionomycin, 45 min, higher = more signal
Sequence of NADPH oxidase 5 (Homo sapiens) (Q96PH1 whole entry, looked up): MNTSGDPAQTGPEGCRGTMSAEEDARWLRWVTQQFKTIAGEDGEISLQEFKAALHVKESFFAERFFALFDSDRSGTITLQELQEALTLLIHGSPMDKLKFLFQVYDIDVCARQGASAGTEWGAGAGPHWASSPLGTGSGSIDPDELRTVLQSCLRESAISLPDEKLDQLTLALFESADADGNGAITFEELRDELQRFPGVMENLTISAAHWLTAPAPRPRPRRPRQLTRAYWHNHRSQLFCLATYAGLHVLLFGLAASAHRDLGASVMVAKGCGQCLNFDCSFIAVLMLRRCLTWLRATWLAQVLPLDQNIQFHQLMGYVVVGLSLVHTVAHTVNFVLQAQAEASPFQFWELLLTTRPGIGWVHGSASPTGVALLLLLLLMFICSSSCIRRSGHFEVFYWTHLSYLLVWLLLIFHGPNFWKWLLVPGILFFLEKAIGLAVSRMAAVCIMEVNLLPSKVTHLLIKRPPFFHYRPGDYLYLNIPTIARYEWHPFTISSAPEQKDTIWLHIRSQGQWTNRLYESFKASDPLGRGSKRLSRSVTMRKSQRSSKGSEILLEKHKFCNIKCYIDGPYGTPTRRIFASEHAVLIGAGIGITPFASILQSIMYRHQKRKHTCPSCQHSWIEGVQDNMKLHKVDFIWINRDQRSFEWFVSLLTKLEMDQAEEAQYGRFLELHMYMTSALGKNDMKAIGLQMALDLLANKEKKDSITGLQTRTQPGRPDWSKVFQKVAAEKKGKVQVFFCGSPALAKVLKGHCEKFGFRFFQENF

[11] = compound effects on lung adenocarcinoma cell viability – A549, calcein-AM fluorescence, 48 h, basal, profiling panel (AID 1162); conditions: higher = more signal; further: test concentration not given here
[12] = compound effects on differentiated 3T3-L1 adipocyte viability – cell-based, 3T3-L1 adipocytes, calcein-AM fluorescence, 48 h, basal, profiling panel (AID 1163); conditions: 3T3-L1 adipocytes viability, higher = more signal; further: test concentration not given here
[13] = compound effects on hepatocellular carcinoma cell viability – HepG2, calcein-AM fluorescence, 48 h, basal, profiling panel (AID 1164); conditions: higher = more signal; further: test concentration not given here
[14] = compound effects on multiple myeloma cell viability – MM1S, calcein-AM fluorescence, 48 h, basal, profiling panel (AID 1165); conditions: higher = more signal; further: test concentration not given here
[15] = calcein-AM signal in unstimulated myeloma cells – cell-based, calcein-AM fluorescence, 48 h, PK04 Diversity Set, profiling panel (AID 1166); conditions: RPMI8226 myeloma viability, higher = more signal;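 further: cells grown under basal conditions without added stimulus; test concentration not given here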
[16] = JC-1 mitochondrial signal, unstimulated HepG2 cells – cell-based, JC-1 fluorescence, 24 h, 100 nL compound, profiling panel (AID 1167); conditions: HepG2 mitochondrial potential, higher = more signal; further: test concentration not given here
[17] = JC-1 mitochondrial signal, unstimulated adipocytes – cell-based, JC-1 fluorescence, 3T3-L1 adipocytes, 24 h, 100 nL compound, profiling panel (AID 1168); conditions: JC-1 mitochondrial fluorescence, higher = more signal, called active from +8 up or from −8 down; further: test concentration not given here
[18] = JC-1 mitochondrial signal, unstimulated myeloma cells – cell-based, JC-1 fluorescence, RPMI8226, 24 h, 100 nL compound, profiling panel (AID 1169); conditions: JC-1 mitochondrial potential fluorescence, higher = more signal; further: test concentration not given here
[19] = JC-1 mitochondrial signal, unstimulated MM1S myeloma – cell-based, JC-1 fluorescence, 24 h, 100 nL compound, profiling panel (AID 1170); conditions: MM1S mitochondrial potential, higher = more signal; further: test concentration not given here
[20] = resazurin metabolic signal in A549 cells – cell-based, resazurin fluorescence, 24 h, PK04 Diversity Set, profiling panel (AID 1171); conditions: A549 viability, higher = more signal, called active from +8 up or from −8 down; further: test concentration not given here

Row | SMILES | z-score [1] | composite z-score [2] | z-score [3] | z-score [4] | z-score [5] | z-score [6] | z-score [7] | z-score [8] | z-score [9] | z-score [10] | z-score [11] | z-score [12] | z-score [13] | z-score [14] | z-score [15] | z-score [16] | z-score [17] | z-score [18] | z-score [19] | z-score [20]
1 | C=CCN(C(=O)C(c1cccs1)N(C(=O)/C=C\C(=O)O)C(C)(C)CO)c1ccc(OC)cc1 (stereo not given) | 3.97 (inactive) and 3.23 (inactive) | -0.0722 and 0.121 | 0.292 (inactive) and 3.92 (inactive) | -0.775 (inactive) and -0.466 (inactive) | 0.029 (inactive) and -0.675 (inactive) | -1.05 (inactive) and -1.12 (inactive) | 1.97 and 1.04 | 0.0253 (inactive) and -0.0835 (inactive) | -0.464 (inactive) and -0.814 (inactive) | -0.126 and 0.853 | 3.04 and 1.76 | 1.09 and 0.718 | 0.717 and 1.1 | 1.61 and 1.55 | -0.223 and 1.05 | 1.16 and 0.287 | 2.24 (inactive) and 0.954 (inactive) | -0.567 and 0.754 | 0.212 and 0.326 | 0.579 (inactive) and -0.0357 (inactive)
2 | COC(=O)C1=C(C)N(Cc2ccccc2)C2=C3C(=O)N(C)C(=O)[C@@H]3[C@@](O)(C(=O)OC)C(=O)N2[C@@H]1c1ccccc1 | 0.71 (inactive) and -0.313 (inactive) | 0.0341 and 0.0278 | -0.188 (inactive) and -1.06 (inactive) | -0.215 (inactive) and -1.49 (inactive) | -0.745 (inactive) and -0.379 (inactive) | -0.339 (inactive) and -1.77 (inactive) | -0.137 and 1.48 | 1.13 (inactive) and -0.926 (inactive) | 0.507 (inactive) and 0.254 (inactive) | -0.0308 and 0.418 | 0.77 and 0.914 | -0.159 and 0.143 | 0.215 and 1.05 | -0.607 and -0.213 | 0.0606 and 0.359 | 0.981 and 0.11 | -0.531 (inactive) and 0.96 (inactive) | 0.134 and -0.542 | 0.739 and 0.467 | 1.18 (inactive) and -1.08 (inactive)
3 | C=CCN(C(=O)C(c1cccs1)N(C(=O)/C=C\C(=O)O)c1ccc(CCO)cc1)C(C)(C)C (stereo not given) | 0.381 (inactive) and -0.0974 (inactive) | -0.134 and 0.0355 | -0.274 (inactive) and -0.322 (inactive) | -0.432 (inactive) and 0.0511 (inactive) | -0.518 (inactive) and -0.338 (inactive) | 0.0097 (inactive) and 0.232 (inactive) | 1.36 and 0.123 | 0.0507 (inactive) and 0.27 (inactive) | -0.86 (inactive) and -0.783 (inactive) | 0.274 and 0.335 | -0.392 and -0.51 | -0.589 and -1.1 | -0.0749 and -0.55 | -1.18 and 0.821 | 0.3 and 0.317 | -0.178 and -0.341 | 0.529 (inactive) and -0.179 (inactive) | 0.185 and 0.0345 | 0.75 and 0.721 | -0.0762 (inactive) and -0.389 (inactive)
4 | CC(CO)N1C(=O)[C@@H]2C3C(=O)OCCC=C[C@H]3OC23C=CCN(c2ccc4ccccc4c2)C(=O)[C@@H]13 (stereo not given in full) | -0.562 (inactive) and -0.929 (inactive) | -0.0015 and -0.673 | 3.31 (inactive) and 4.57 (inactive) | 1.28 (inactive) and 0.577 (inactive) | 1.18 (inactive) and 0.724 (inactive) | 0.652 (inactive) and 0.282 (inactive) | -0.631 and -0.363 | 1.68 (inactive) and 1.25 (inactive) | 0.411 (inactive) and 1.05 (inactive) | 2.69 and 2.08 | -0.288 and -0.0156 | 0.0371 and -0.217 | -0.463 and -0.565 | 0.0923 and 1.01 | -0.526 and -0.237 | -0.0969 and -0.0971 | -0.684 (inactive) and -1.28 (inactive) | -0.904 and 0.195 | 0.238 and 0.275 | -0.124 (inactive) and 0.0409 (inactive)
5 | C[N+](C)(C)CCCCNC(=O)[C@H]1C[C@H]2C(=O)N[C@@H](CCCC[N+](C)(C)C)C(=O)N2[C@H]1c1ccc(O)cc1 | -0.0772 (inactive) and -0.0145 (inactive) | -0.0984 and -0.447 | -0.373 (inactive) and 0.369 (inactive) | -0.114 (inactive) and -1.21 (inactive) | -1.78 (inactive) and -0.688 (inactive) | 0.154 (inactive) and -2.13 (inactive) | -0.809 and 0.448 | -1.13 (inactive) and -2.89 (inactive) | -0.108 (inactive) and -3.27 (inactive) | -0.693 and -2.66 | -0.231 and -0.502 | -1.46 and 0.308 | -0.905 and -1.22 | -0.088 and -0.298 | -0.598 and -0.804 | -0.982 and -1.85 | -0.258 (inactive) and -0.841 (inactive) | 0.629 and -0.808 | -0.588 and -0.423 | -0.471 (inactive) and -0.706 (inactive)
6 | O=C1C[C@]2(c3ccc([N+](=O)[O-])cc3)C(=O)N(Cc3ccccc3)c3cc(CO)ccc3[C@H]2N1C1CCCCC1 | 0.128 (inactive) and 0.873 (inactive) | -0.221 and -0.0626 | 0.164 (inactive) and 11.5 (active) | -0.198 (inactive) and 1.01 (inactive) | -0.57 (inactive) and 4.35 (inactive) | -0.434 (inactive) and -0.166 (inactive) | 0.483 and 2.97 | 0.139 (inactive) and 1.55 (inactive) | 0.644 (inactive) and -1.56 (inactive) | -0.416 and -0.385 | -0.8 and 0.627 | 0.43 and 1.53 | -1.3 and 0.0974 | -0.514 and -2.14 | -0.684 and -2.65 | -0.236 and 0.352 | -0.0101 (inactive) and -0.0655 (inactive) | -0.469 and -0.544 | -0.152 and -0.189 | 0.466 (inactive) and -0.352 (inactive)
